Experimental data: paper PMC4336329 (PLoS ONE, 2015)
Out of some 310,000 compounds screened, about 14,000 (4.5%) showed an effect of 50% or more. The effect is printed as a negative number. This excerpt belongs to a sample that is enriched for strong results.
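Further: peak tail current of the secondary pulse compared with the same well before compound.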

What follows are compounds tested against human ether-à-go-go-related gene (hERG) potassium channel (human, UniProt Q12809) (assay: primary screen, population patch clamp on CHO cells stably expressing hERG; higher = less effect of the substance).
human ether-à-go-go-related gene (hERG) potassium channel, sequence (Q12809 whole entry, looked up): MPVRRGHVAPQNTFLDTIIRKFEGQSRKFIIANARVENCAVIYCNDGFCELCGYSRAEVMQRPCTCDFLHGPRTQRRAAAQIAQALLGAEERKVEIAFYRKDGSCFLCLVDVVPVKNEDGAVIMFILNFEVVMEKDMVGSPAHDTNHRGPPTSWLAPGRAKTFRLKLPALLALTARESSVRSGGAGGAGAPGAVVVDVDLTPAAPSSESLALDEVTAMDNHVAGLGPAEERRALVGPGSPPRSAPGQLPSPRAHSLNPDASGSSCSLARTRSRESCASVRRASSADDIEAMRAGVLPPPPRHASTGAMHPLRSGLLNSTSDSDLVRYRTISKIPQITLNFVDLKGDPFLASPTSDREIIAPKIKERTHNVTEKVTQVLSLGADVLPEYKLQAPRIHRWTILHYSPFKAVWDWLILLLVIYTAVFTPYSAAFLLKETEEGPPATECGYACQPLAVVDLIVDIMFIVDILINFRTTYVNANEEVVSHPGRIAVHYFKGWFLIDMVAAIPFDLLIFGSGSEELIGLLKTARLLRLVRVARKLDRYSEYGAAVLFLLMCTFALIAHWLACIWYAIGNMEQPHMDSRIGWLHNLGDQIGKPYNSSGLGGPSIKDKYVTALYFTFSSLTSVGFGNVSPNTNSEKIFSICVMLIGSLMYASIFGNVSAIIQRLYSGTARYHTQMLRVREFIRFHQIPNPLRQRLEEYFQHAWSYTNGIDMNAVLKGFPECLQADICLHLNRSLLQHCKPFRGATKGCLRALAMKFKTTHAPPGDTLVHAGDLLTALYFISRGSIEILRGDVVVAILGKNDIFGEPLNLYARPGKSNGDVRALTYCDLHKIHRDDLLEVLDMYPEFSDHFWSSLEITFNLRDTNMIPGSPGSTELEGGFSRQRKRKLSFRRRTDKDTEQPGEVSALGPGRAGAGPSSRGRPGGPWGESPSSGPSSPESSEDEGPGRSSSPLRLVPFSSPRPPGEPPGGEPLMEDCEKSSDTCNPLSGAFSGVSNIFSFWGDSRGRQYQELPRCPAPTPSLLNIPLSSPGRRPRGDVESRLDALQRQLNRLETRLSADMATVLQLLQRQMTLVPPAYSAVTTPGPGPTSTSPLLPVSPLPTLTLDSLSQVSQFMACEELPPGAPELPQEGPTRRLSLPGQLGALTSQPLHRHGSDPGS
For Cc1cccc(NC(=S)NNC(=O)c2csc(C(C)C)c2)c1, the “hERG current change (%, negative = inhibition) at 10uM” value was 2.52%. O=C(c1cc([N+](=O)[O-])ccc1N1CCCC1)N1CCCC1 was tested, and the “hERG current change (%, negative = inhibition) at 10uM” value was -0.904%. With O=C(Nc1ccc(F)cc1F)N1CCCN(c2ccc([N+](=O)[O-])cn2)CC1 the “hERG current change (%, negative = inhibition) at 10uM” value was -50.2%. For Cc1cc2c(C)nc(N/N=C/c3ccc(F)cc3)nc2o1, the “hERG current change (%, negative = inhibition) at 10uM” value was -52.7%. For COc1ccc(NC(=S)N2CCN(CCN=CC3=C(O)CC(c4ccccc4)CC3=O)CC2)cc1 (stereo not shown), the “hERG current change (%, negative = inhibition) at 10uM” value was -45.7%. O=C(CN1CCN(C(=O)c2ccccc2)CC1)Nc1ncc(Br)cc1Br was tested, and the “hERG current change (%, negative = inhibition) at 10uM” value was -78.1%. O=C(O)c1ccccc1C(=O)NC1CCN(c2nccc(C(F)(F)F)n2)CC1 was tested, and the “hERG current change (%, negative = inhibition) at 10uM” value was 9.16%. With O=C(CSc1nnnn1-c1cccnc1)NCc1cccs1 the “hERG current change (%, negative = inhibition) at 10uM” value was 9.62%. In the case of CCOC(=O)C1CCN(C(=O)C2CCN(c3nnc(-n4cccc4)s3)CC2)CC1, the “hERG current change (%, negative = inhibition) at 10uM” value is reported as -62.5%. c1ccc(OCCCn2ccnc2)cc1 was tested, and the “hERG current change (%, negative = inhibition) at 10uM” value was 16.3%. With Cc1ccc(N2CC(NC(=O)C(=O)c3c(C)[nH]c4ccccc34)CC2=O)cc1C (stereo not shown) the “hERG current change (%, negative = inhibition) at 10uM” value was -10.1%. O=C(NCCNC(=O)c1ccc(F)cc1)c1ccc(F)cc1 was tested, and the “hERG current change (%, negative = inhibition) at 10uM” value was 0.397%. With CCOc1ccc(NC(=S)NCCN2CCN(Cc3ccccc3)CC2)cc1 the “hERG current change (%, negative = inhibition) at 10uM” value was -62.3%. CC(=O)N1CCC(N2CCN(c3ccccc3F)CC2)CC1 was tested, and the “hERG current change (%, negative = inhibition) at 10uM” value was 0.444%. In the case of O=C(Cn1ncc2c([nH]c3ccccc32)c1=O)NCC1CCN(Cc2ccc(F)cc2)CC1, the “hERG current change (%, negative = inhibition) at 10uM” value is reported as -66%. With COc1cc(/C=N/NC(=S)NCCN2CCOCC2)cc(OC)c1O the “hERG current change (%, negative = inhibition) at 10uM” value was 12.7%. For Cc1nnc2c(NC(C)C)nc3ccccc3n12, the “hERG current change (%, negative = inhibition) at 10uM” value was -26.8%. COc1cc2c(cc1OC)CN(c1nc(CN3CCOCC3)nc3sc4c(c13)CCC(C)C4)CC2 (stereo not shown) was tested, and the “hERG current change (%, negative = inhibition) at 10uM” value was -67.5%. N#Cc1ccc(OCc2cccc(S(=O)(=O)N3CCOCC3)c2)cc1 was tested, and the “hERG current change (%, negative = inhibition) at 10uM” value was -82.1%. With N/C(=N\OC(=O)CCc1ccccc1)c1cccc(Br)c1 the “hERG current change (%, negative = inhibition) at 10uM” value was 1.33%. With CN1CCN(c2ccc(C(N)=O)cc2N)CC1 the “hERG current change (%, negative = inhibition) at 10uM” value was 6.81%. For COc1ccccc1OCCOCCOc1c(C)cc(C)cc1Br, the “hERG current change (%, negative = inhibition) at 10uM” value was 8.26%. O=C(COC(=O)c1cccc(S(=O)(=O)NCc2ccccc2)c1)NCC1CCCO1 (stereo not shown) was tested, and the “hERG current change (%, negative = inhibition) at 10uM” value was 3.36%. For O=C(c1cc(COc2ccc(F)cc2Cl)on1)N(CCO)Cc1cccs1, the “hERG current change (%, negative = inhibition) at 10uM” value was -31.6%. With O=[N+]([O-])c1ccc(N2CCN(CC3CCCCC3)CC2)cc1 the “hERG current change (%, negative = inhibition) at 10uM” value was -63%. With CCCCN(C)CCC(=O)Nc1ccc(OC)cc1OC the “hERG current change (%, negative = inhibition) at 10uM” value was 5.11%. For CCOC(=O)c1cnc2c(C)cc(C)cc2c1Nc1ccc(S(=O)(=O)Nc2ncccn2)cc1, the “hERG current change (%, negative = inhibition) at 10uM” value was -0.317%. In the case of COc1cccc(NC(=O)C23CCC(C)(C(=O)O2)C3(C)C)c1 (stereo not shown), the “hERG current change (%, negative = inhibition) at 10uM” value is reported as -5.46%. In the case of CC1CCCCN1CCCNc1ccc(C(CC(N)=O)NC(=O)Cc2cccc3ccccc23)cc1[N+](=O)[O-] (stereo not shown), the “hERG current change (%, negative = inhibition) at 10uM” value is reported as -14.6%. In the case of O=C(CN1CCC(NC(=O)Nc2ccccc2)CC1)Nc1cccc([N+](=O)[O-])c1, the “hERG current change (%, negative = inhibition) at 10uM” value is reported as -40.6%. In the case of CN(C)CCCn1c2c(c(SCC(=O)Nc3ccc4c(c3)OCO4)nc1=O)CCCC2, the “hERG current change (%, negative = inhibition) at 10uM” value is reported as -39.7%. With COc1ccc(OC)c(S(=O)(=O)NCCc2csc(-c3cccnc3)n2)c1 the “hERG current change (%, negative = inhibition) at 10uM” value was 4.92%. COc1ccc(C(CCNC(C)c2ccccc2)c2ccc(F)cc2)cc1 (stereo not shown) was tested, and the “hERG current change (%, negative = inhibition) at 10uM” value was -54.6%. In the case of Cc1ccc(NC(=O)CCC(=O)Nc2ccc(C)cc2)cc1, the “hERG current change (%, negative = inhibition) at 10uM” value is reported as 12.2%. With COc1ccc2nc(NC(=O)C3CCN(S(=O)(=O)c4cccs4)CC3)sc2c1 the “hERG current change (%, negative = inhibition) at 10uM” value was -13.6%. In the case of Cc1cc2c(cc1S(=O)(=O)CCC(=O)N(C)Cc1ccccc1)OCC(=O)N2, the “hERG current change (%, negative = inhibition) at 10uM” value is reported as -35%. With COCC(=O)Nc1ccc(C)c(Cl)c1 the “hERG current change (%, negative = inhibition) at 10uM” value was 14.4%. In the case of O=C(O)c1cccc(NC2=Nc3cccc4cccc2c34)c1, the “hERG current change (%, negative = inhibition) at 10uM” value is reported as 14.3%. O=C1CN(S(=O)(=O)c2cccc(Cl)c2Cl)c2ccccc2N1 was tested, and the “hERG current change (%, negative = inhibition) at 10uM” value was 3.58%. In the case of CC(=O)c1sc(NC(=O)c2cc(=O)c3ccccc3o2)nc1C, the “hERG current change (%, negative = inhibition) at 10uM” value is reported as 10.1%. For Cc1occc1-c1nnc(SCC(=O)Nc2c(F)cccc2F)n1C, the “hERG current change (%, negative = inhibition) at 10uM” value was -7.23%. For COc1ccc(N2CCN(C(=O)c3ccc4c(c3)CCN4S(=O)(=O)c3ccccc3)CC2)cc1, the “hERG current change (%, negative = inhibition) at 10uM” value was -23.2%. For C[N+]1(CC(O)COc2ccccc2)CCN(C(=O)c2ccc([N+](=O)[O-])cc2)CC1.[I-] (stereo not shown), the “hERG current change (%, negative = inhibition) at 10uM” value was -9.95%. In the case of CC(=O)n1nc2nc(C)cc(C)c2c1N, the “hERG current change (%, negative = inhibition) at 10uM” value is reported as 13.9%. In the case of O=C(CN1CCN(c2ccc(O)cc2)CC1)Nc1ccc2c(c1)OCCO2, the “hERG current change (%, negative = inhibition) at 10uM” value is reported as 2.24%. With CCOc1ccc2nc(N(CCCN(C)C)C(=O)c3ccc(C(=O)c4ccccc4)cc3)sc2c1.Cl the “hERG current change (%, negative = inhibition) at 10uM” value was -35.5%. For CCN(CC)CCOC(=O)c1cccc(Br)c1.Cl, the “hERG current change (%, negative = inhibition) at 10uM” value was -40.6%. In the case of COCCCNC(=O)CSc1nc2ccccc2c(=O)n1Cc1ccc2c(c1)OCO2, the “hERG current change (%, negative = inhibition) at 10uM” value is reported as 12.4%. With CC(C(=O)NC1CCCc2ccccc21)N1CCN(c2ccc(F)cc2)CC1 (stereo not shown) the “hERG current change (%, negative = inhibition) at 10uM” value was -35.6%. CCCCCCCC1CC(/C(C)=N/NC(N)=O)OC1=O (stereo not shown) was tested, and the “hERG current change (%, negative = inhibition) at 10uM” value was -45.3%. For COc1ccc(C(=O)NCCN2CCCC2)cc1.Cl, the “hERG current change (%, negative = inhibition) at 10uM” value was 3.56%. With Cc1nn(C)c(C)c1CN(Cc1nc(CCC(C)C)no1)C(C)C the “hERG current change (%, negative = inhibition) at 10uM” value was 13%. For c1ccc2c3c([nH]c2c1)-c1[nH]ncc1CC3, the “hERG current change (%, negative = inhibition) at 10uM” value was 1.38%. C=CCn1c(=O)/c(=C\c2ccccn2)s/c1=C(/C#N)C(=O)NCC1CCCO1 (stereo not shown) was tested, and the “hERG current change (%, negative = inhibition) at 10uM” value was -3.51%. In the case of CCOC(=O)C1(CCOc2ccccc2)CCN(Cc2ccc(OC)c(COC)c2)CC1, the “hERG current change (%, negative = inhibition) at 10uM” value is reported as -80.2%. With O=C(CSc1nc2cc(Cl)ccc2s1)N1CCN(C(=O)c2ccco2)CC1 the “hERG current change (%, negative = inhibition) at 10uM” value was -71.6%. In the case of COCCN(Cc1cc2cc(C)ccc2[nH]c1=O)S(=O)(=O)c1ccc(Cl)cc1, the “hERG current change (%, negative = inhibition) at 10uM” value is reported as 16.4%. For CCOC(=O)CC(NC(=O)C1c2ccccc2Oc2ccccc21)c1ccc(C)cc1 (stereo not shown), the “hERG current change (%, negative = inhibition) at 10uM” value was 5.66%. In the case of O=C(O)CCN1C(=O)c2ccc(NC(=O)Cc3ccc(Cl)cc3)cc2C1=O, the “hERG current change (%, negative = inhibition) at 10uM” value is reported as 3.94%. CC(Cc1ccccc1)NC(=O)c1cc([N+](=O)[O-])ccc1Cl (stereo not shown) was tested, and the “hERG current change (%, negative = inhibition) at 10uM” value was -4.69%. For COc1ccc2c(c1)C(=O)N(Cc1ccccc1)C(=O)C2(C)C, the “hERG current change (%, negative = inhibition) at 10uM” value was 6.19%.
